This is a sample that favours compounds with a hit; in the whole collection about 21% have one here.
NS1 function inh: blocks influenza NS1 protein function; 270,000 compounds, 0.4% hits; Potency, µM (series often up to 46.1 µM); calls by dose curve; also: actives are rising curves; nearly all actives have a fitted effect of over 50% in size
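A cell-based growth assay was used: compounds that relieve NS1-induced slow growth of budding yeast raise OD600. Assay medium was yeast nitrogen base with ammonium sulphate and -URA supplement, pH 6.0, with 2% galactose.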
Pf growth 48h: P. falciparum growth inhibition at 48 hours (one generation); P. falciparum luciferase growth in erythrocytes, 48 h; Potency, µM (highest dose often 28.7 µM), hits mostly inhibitors; AID 504832; 310,000 compounds, 5.9% hits
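First compound was added to culture medium, then infected red cells at 0.1% parasitemia and 2% hematocrit (final). After incubation at 37 C under 5% CO2, luciferase detection reagent was dispensed and light output recorded.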
Cycloheximide cs: counter-screen hit for Shiga toxin inhibitors, cycloheximide; cell reporter, cycloheximide protein synthesis inhibition counterscreen; max response, %; 300,000 compounds, 12% hits; AID 2314; in the data active = max response mostly above about 13%, no sharp cut-off; inactive = mostly below about 14%; also: read at 38.3 µM for the half of the compounds with a filed dose
Shiga inhibitor: blocks Shiga toxin action in Vero cells; Vero cells, Shiga toxin protein synthesis inhibition reporter; inhibition, % at 38.7 µM; 290,000 compounds, 9.2% hits; in the data active = inhibition mostly above about 28%, no sharp cut-off; inactive = mostly below about 43%
Pf growth 96h: P. falciparum growth inhibition at 96 hours; Potency, µM (highest dose often 28.7 µM), usual class: inhibitors; P. falciparum luciferase reporter growth, 96 h; 320,000 compounds, 6.9% hits
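Two-generation exposure (96 h) targets delayed-death phenotype. Reporter parasites carrying integrated firefly luciferase, in red cells at 2% hematocrit and 0.05% parasitemia final, kept at 37 C, 5% CO2; luminescence loss indicates inhibition.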
Numbers stand for hits. Unless noted, calls follow the shape of the dose curve; as a rule, active = well fitted inhibition curve with a large enough effect; inconclusive = small, poorly fitted or top-dose-only effect, or another doubt; inactive = no such curve, though single readings can be large or run the other way.

COc1cc(/C=N/NC(=O)c2cccnc2)ccc1OCC(=O)Nc1ccc(C)cc1 was read as NS1 function inh inactive, Pf growth 48h inactive, Cycloheximide cs 21, Shiga inhibitor inactive and Pf growth 96h inactive.
`CC(NC(=O)c1ccc(Cl)c(Cl)c1)c1ccc(-c2ccccc2)cc1` (centres undefined) gave NS1 function inh inactive, Pf growth 48h inactive, Cycloheximide cs inactive, Shiga inhibitor inactive and Pf growth 96h inactive.
`O=C(NNC(=S)Nc1ccc(OC(F)F)cc1)c1cc2c(s1)CCCC2` gave NS1 function inh inactive, Pf growth 48h inactive, Cycloheximide cs 13.7, Shiga inhibitor inactive and Pf growth 96h inactive.
For CC(C)(C)n1nc2c(c1NC(=O)c1cc([N+](=O)[O-])ccc1Cl)CS(=O)(=O)C2 the results were NS1 function inh inactive, Pf growth 48h inconclusive, Cycloheximide cs inactive, Shiga inhibitor inactive and Pf growth 96h inactive.
O=C(N/C(=C/C=C/c1ccccc1)C(=O)N1CCOCC1)c1ccccc1Br was read as Pf growth 48h inconclusive, Cycloheximide cs inactive, Shiga inhibitor inactive and Pf growth 96h inactive.
Screening Cc1nc(-c2ccccc2)sc1C1(C)CC(c2c(Cl)cccc2Cl)=NO1 (centres undefined) returned NS1 function inh inconclusive, Pf growth 48h inactive, Cycloheximide cs 20.1, Shiga inhibitor 53.3 and Pf growth 96h inactive.
Screening COc1ccc(C(=O)NCCNc2ncc(C(F)(F)F)cc2Cl)cc1[N+](=O)[O-] returned NS1 function inh inactive, Pf growth 48h inconclusive, Cycloheximide cs inactive, Shiga inhibitor inactive and Pf growth 96h inconclusive.
Screening Nc1cc2sc(-c3ccc(C(=O)O)cc3)nc2cc1Cl returned NS1 function inh inactive, Pf growth 48h inactive, Cycloheximide cs 25.7, Shiga inhibitor 30.8 and Pf growth 96h inactive.
For Cn1cc(S(=O)(=O)CC(=O)Nc2ccc3c(c2)OCCO3)c2ccccc21 the results were NS1 function inh inactive, Pf growth 48h inactive, Cycloheximide cs inactive, Shiga inhibitor inactive and Pf growth 96h inactive.
COc1ccccc1CN1CCc2c([nH]c3ccccc23)C1 was read as NS1 function inh inactive, Pf growth 48h inconclusive, Cycloheximide cs inactive, Shiga inhibitor inactive and Pf growth 96h inactive.
Screening Cc1ccc(NCc2nnc(SCC(=O)Nc3ccccc3)n2CC2CCCO2)c(C)c1 (centres undefined) returned NS1 function inh inactive, Pf growth 48h inactive, Cycloheximide cs 33 and Shiga inhibitor inactive.
`O=C(c1ccccc1)c1cc2ccccc2oc1=O` gave NS1 function inh inactive, Pf growth 48h inactive, Cycloheximide cs inactive, Shiga inhibitor 59.6 and Pf growth 96h inactive.
CCOC(=O)c1cc(-c2ccccc2)sc1NC(=O)c1ccc(OC)c(OC)c1 was read as NS1 function inh inactive, Pf growth 48h inactive, Cycloheximide cs inactive, Shiga inhibitor inactive and Pf growth 96h inconclusive.
`Cc1ccc(C)c(NC(=O)CS(=O)(=O)c2cn(C)c3ccccc23)c1` gave NS1 function inh inactive, Pf growth 48h inactive, Cycloheximide cs inactive, Shiga inhibitor inactive and Pf growth 96h inconclusive.
For Cc1c(Cl)cccc1NC(=O)Cn1cc(C(F)(F)F)cc(Cl)c1=O the results were NS1 function inh inactive, Pf growth 48h inconclusive, Cycloheximide cs inactive, Shiga inhibitor inactive and Pf growth 96h inconclusive.
O=C(NC(=S)Nc1ccc(N2CCN(C(=O)c3ccccc3)CC2)cc1)c1cccs1 was read as NS1 function inh inactive, Pf growth 48h inconclusive, Cycloheximide cs inactive, Shiga inhibitor inactive and Pf growth 96h inactive.
For CCOCCCNC(=O)Cn1cnc2c(cnn2-c2ccc(C)c(C)c2)c1=O the results were NS1 function inh inactive, Pf growth 48h inactive, Cycloheximide cs inactive, Shiga inhibitor inactive and Pf growth 96h inactive.
Screening CC1C(C#N)=C(SCC(N)=O)NC2=C1C(=O)CC(C)(C)C2 (centres undefined) returned Pf growth 48h inactive, Cycloheximide cs inactive, Shiga inhibitor inactive and Pf growth 96h inconclusive.
`O=C(C1CCCN(c2ncnc3c2nc2n3CCCCC2)C1)N1CCN(c2ccc(Cl)cc2)CC1` (centres undefined) gave NS1 function inh inactive, Pf growth 48h 12µM, Cycloheximide cs inactive, Shiga inhibitor inactive and Pf growth 96h inactive.
Screening Nc1c(C(=O)Nc2ccc(F)cc2)sc(=S)n1-c1ccccc1F returned Pf growth 48h inactive, Cycloheximide cs 29.0, Shiga inhibitor 59.9 and Pf growth 96h inactive.
CCc1ccccc1-n1c(SCC(=O)Nc2ccc3c(c2)OCCO3)nc2[nH]ncc2c1=O was read as NS1 function inh inactive, Pf growth 48h inactive, Cycloheximide cs 53, Shiga inhibitor 112 and Pf growth 96h inactive.
Screening CS(=O)(=O)c1ccc2nc(NC(=O)Cc3ccccc3)sc2c1 returned NS1 function inh inconclusive, Pf growth 48h inactive, Cycloheximide cs inactive, Shiga inhibitor inactive and Pf growth 96h inactive.
`COc1cccc(/C=N/NC(=O)c2ccc(-n3cnnn3)cc2)c1` gave Pf growth 48h inactive and Pf growth 96h inactive.
Screening O=C(CSc1nnc(-c2ccccc2Cl)n1Cc1ccco1)Nc1ccc2c(c1)OCCO2 returned NS1 function inh inactive, Pf growth 48h inconclusive, Cycloheximide cs 13 and Shiga inhibitor inactive.
For COc1ccc(OCC(=O)NC2CCCN(Cc3ccc(Cl)cc3)C2)cc1 (centres undefined) the results were NS1 function inh inactive, Pf growth 48h 13µM, Cycloheximide cs inactive, Shiga inhibitor inactive and Pf growth 96h inconclusive.
`CCS(=O)(=O)NC(C)C(c1cccs1)N1CCN(c2ccc(F)cc2)CC1` (centres undefined) gave NS1 function inh inactive, Pf growth 48h inactive, Cycloheximide cs inactive, Shiga inhibitor inactive and Pf growth 96h inactive.
`Nc1nccc(-c2ccc(-n3cccc3)cc2)n1` gave Pf growth 48h inactive, Cycloheximide cs 23, Shiga inhibitor 53 and Pf growth 96h inactive.
For CCOc1c2ccc(C(=O)NCc3ccc4c(c3)OCO4)cc2nn1CC the results were NS1 function inh inactive, Pf growth 48h inactive, Cycloheximide cs inactive, Shiga inhibitor inactive and Pf growth 96h inactive.
O=C(Nc1ccc(C(O)(C(F)(F)F)C(F)(F)F)cc1)c1ccc(Cl)c([N+](=O)[O-])c1 was read as NS1 function inh inactive, Pf growth 48h 11.7µM, Cycloheximide cs inactive, Shiga inhibitor inactive and Pf growth 96h 10.4µM.
`O=C(CS(=O)(=O)c1c[nH]c2ccccc12)Nc1ccc2c(c1)OCCO2` gave NS1 function inh inactive, Pf growth 48h inactive, Cycloheximide cs 38, Shiga inhibitor 45 and Pf growth 96h inactive.
For C[C@H](O)Cn1cnc2c1c(=O)n(C)c(=O)n2C the results were Pf growth 48h inactive and Pf growth 96h inactive.
Screening O=C(OCCN1C(=O)c2ccccc2C1=O)C1CCN(S(=O)(=O)c2cccs2)CC1 returned NS1 function inh inactive, Pf growth 48h inactive, Cycloheximide cs inactive and Shiga inhibitor inactive.
For CCN(CC)CCn1c2ccccc2c2nc3ccccc3nc21 the results were NS1 function inh inactive, Pf growth 48h inactive, Cycloheximide cs 44.3, Shiga inhibitor 52.6 and Pf growth 96h inactive.
